Results on 6 compounds are retold here after PubChem BioAssay (NCATS).

Experiment [1] in a line: AP1 Signaling Pathway (AID 357; active = well fitted curve in either direction with a large enough effect, not every such curve was filed as active;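 note: ME-180 reporter cells stimulated with EGF at its EC50 level; % is set by controls: 0 for no effect and ±100 for the full control effect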). Conditions: ME-180 AP-1-bla reporter, EGF-induced, beta-lactamase ratio, 5 h; at 7.69 µM (top of the series) unless noted. Put shortly: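 First, ME-180 AP-1-bla cells were cultured overnight at 37 °C in low-serum Opti-MEM. Next, titrated compounds with EC50 EGF were incubated 5 hours. Finally, CCF4 was added for 2.5 hours and the 460/530 nm ratio recorded.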

The target in experiment [2] is Cytochrome P450 1A2 (Homo sapiens) (UniProt P05177). Kind of experiment: p450-cyp1a2 (AID 410; calls by dose curve; note: potency is the fitted concentration of half-maximal effect). Put shortly: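 Inhibition was calculated relative to 57 uM furafylline (full inhibition). The reaction used human CYP1A2 at 20nM with Luciferin-ME at its Km, 100uM, driven by an NADPH-regenerating system for 60 min at room temperature.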
Experiment [3] can be described thus: NFAT Signaling Pathway (AID 444; active = well fitted curve in either direction with a large enough effect, not every such curve was filed as active;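 note: carbachol stimulus at about its EC50 of 1 µM final; % is set by controls: 0 for no effect and ±100 for the full control effect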). Conditions: Jurkat NFAT-bla M1, carbachol, beta-lactamase ratio, 5 h; at 7.69 µM (top of the series) unless noted. Put shortly: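 Jurkat cells with NFAT-driven β-lactamase reporter and co-expressed M1 receptor, stimulated with carbachol (final 1 uM, ~EC50), compound titration, 5 h at 37 °C. CCF4 loaded 1 h at RT; 460/530 nm ratio gave %activity and AC50.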

Experiment [4] in a line: Stat Signaling Pathway (AID 446; active = well fitted curve in either direction with a large enough effect, not every such curve was filed as active;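 note: ME-180 cervical cancer cells given 40 pM IL-6 alongside compound; SIE-controlled beta-lactamase reporter measured as 460/530 nm FRET emission ratio; % is set by controls: 0 for no effect and ±100 for the full control effect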). To be noted: ME-180 SIE beta-lactamase reporter, IL-6 stimulated, 5 h; at 7.69 µM (top of the series) unless noted. A digest of the protocol: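 Reporter line: ME-180 cervical carcinoma, SIE-beta-lactamase. Treatment: compound with 40 pM IL-6, 5 hrs, 37 C, in low-serum OPTI-MEM with 10 mM HEPES pH 7.3. Detection: 460/530 nm fluorescence.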

In experiment [5] the target is Glucocorticoid receptor (Homo sapiens) (UniProt P04150). Description: GR-GFP Redistribution (AID 450;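 active = compounds whose dose series gives a full or clear partial fitted curve of increased nuclear translocation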; note: potency is the fitted concentration of half-maximal effect). To be noted: U2OS GR-GFP nuclear translocation, laser cytometry, 2 h.
For experiment [6] the target is unchanged. Description: GR-EFC Redistribution (AID 451; calls by dose curve; note: potency is the fitted concentration of half-maximal effect). Conditions: CHO-K1 GR-EFC translocation, beta-gal luminescence, 2 h. Put shortly: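 CHO-K1 cells expressing nuclear EA and GR-ED fragments of b-gal; compounds titrated up to 46 uM final, 2 h at 37 C. GR nuclear translocation read as complemented b-gal luminescence after 1 h RT detection.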
The target of experiment [7] is Mitogen-activated protein kinase 10 (Mus musculus) (UniProt Q61831). Kind of experiment: JNK3 AlphaScreen Assay (AID 530; active = well fitted curve in either direction with a large enough effect, not every such curve was filed as active;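 note: kinase came from lysate of stimulated human HepG2 cells; signal reports phosphorylation of biotinylated GST-cJun 1-79 at Ser73 with 10 µM ATP; % is set by controls: 0 for no effect and ±100 for the full control effect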). Put shortly:
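qHTS format: compounds tested as titrations against IL-1beta/TNF-alpha-activated HepG2 lysate JNK3 with biotin-GST-cJun substrate and 10 uM ATP at room temperature. Loss of anti-phospho-cJun AlphaScreen signal indicates inhibition.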

Experiment [8] concerns the target 3',5'-cyclic-AMP phosphodiesterase 4B (Homo sapiens) (UniProt Q07343). Kind of experiment: qHTS Assay for Inhibitors of PDE-IV (AID 607; active = well fitted activation curve with a large enough effect in the main read-out, with a control signal flat, not every such curve was filed as active; note: % of control where 0% means no effect). Put shortly: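 Cell-based read-out of cAMP via a modified cyclic nucleotide-gated channel and membrane potential dye (535/590 nm) in HEK293 cells expressing PDE4 endogenously. Compounds tested up to 22.9 uM final; 100 uM RO 20-1724 reference.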
In general terms: Quantitative high-throughput screening tests each substance at several concentrations.

Experiment [9] addresses Cytochrome P450 2C9 (Homo sapiens) (UniProt P11712). Description: qHTS Assay for Inhibitors and Substrates of Cytochrome P450 2C9 (AID 883). Note: nearly all actives have a fitted effect of over 60% in size. Note: potency is the fitted concentration of half-maximal effect. Put shortly: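 Signal: luciferase luminescence reporting luciferin produced by CYP2C9. Conditions: 10nM enzyme, Luciferin-H 100uM at KM, 25mM KPO4, 37C, 60 min NADPH-driven reaction. Reference: 57uM sulphaphenazole as 100% inhibition.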

For experiment [10], the target named is Cytochrome P450 2D6 (Homo sapiens) (UniProt P10635). Kind of experiment: qHTS Assay for Inhibitors and Substrates of Cytochrome P450 2D6 (AID 891).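 Note: luciferin methyl ether substrate demethylated by CYP2D6 with NADPH regeneration; % is set by controls: 0 for no effect and ±100 for the full control effect; nearly all actives have a fitted effect of over 60% in size.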 A digest of the protocol: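 Human CYP2D6 (5 nM) with 30 uM Luciferin-ME EGE (at Km) in 100 mM KPO4, compound preincubated 10 min, then NADPH regeneration system for 60 min at room temperature. Luciferin read by luminescence; normalized to 1.43 uM quinidine.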

The target of experiment [11] is Cytochrome P450 2C19 (Homo sapiens) (UniProt P33261). Description: qHTS Assay for Inhibitors and Substrates of Cytochrome P450 2C19 (AID 899). Note: % is set by controls: 0 for no effect and ±100 for the full control effect; nearly all actives have a fitted effect of over 60% in size. A digest of the protocol:
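Signal comes from luciferase acting on luciferin released by CYP2C19-mediated hydroxylation of Luciferin-H EGE, 10uM (KM). Assay mix: 5nM enzyme, 50mM KPO4; 60 min at 37C with NADPH regeneration. Data normalized against 57uM ketoconazole.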

Experiment [12] concerns the target Guanine nucleotide-binding protein G(i) subunit alpha-1 (Homo sapiens) (UniProt P63096). Kind of experiment: qHTS Assay for Inhibitors of RGS12 GoLoco Motif Activity (Green Fluorophore) (AID 879).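 Note: 0% = labeled peptide with Gαi1 and full inhibition = labeled peptide alone without protein; negative values mean loss of peptide binding seen as reduced polarization.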 A digest of the protocol:
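Fluorescence polarization assay: 50 nM Gαi1 with 10 nM FITC-labeled RGS12 GoLoco peptide in 10 mM Tris pH 7.5, 150 mM NaCl, 0.1 mM GDP, 0.05% NP40, 10 min at room temperature with compound.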

Experiment [13] concerns the target Cytochrome P450 3A4 (Homo sapiens) (UniProt P08684). Kind of experiment: qHTS Assay for Activators of Cytochrome P450 3A4 (AID 885). Note: nearly all actives have a fitted effect of over 65% in size. Put shortly:
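Signal was normalized against complete inhibition by 57 uM ketoconazole. The reaction used 20nM CYP3A4 with 25uM Luciferin-PPXE, 10-min compound preincubation and a 60-min NADPH-supported step at RT.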

Experiment [14] in a line: qHTS Assay for Identification of Small Molecule Agonists for Thrombopoietin (TPO) Signaling Pathway (AID 917). Note: % is set by controls: 0 for no effect and ±100 for the full control effect. Put shortly: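 We measured Glycoprotein IIb promoter–luciferase output in IL-3-starved Ba/F3 murine cells expressing the human TPO receptor after 24 hrs at 37 C with compounds and 26 pM TPO.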
For experiment [15], the target named is Pyruvate kinase (Leishmania mexicana) (UniProt Q27686). Kind of experiment: qHTS Validation Assay for Inhibitors of Leishmania Mexicana Pyruvate Kinase (AID 945).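 Note: 0% = DMSO only neutral control wells.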 A digest of the protocol:
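Mutant LmPYK (E451W), 0.2 nM, plus 0.5 mM PEP and 0.1 mM ADP in 50 mM imidazole pH 7.2 containing 0.01% Tween 20 and 0.05% BSA. Incubated 1 h at room temperature; luminescence via PKLight, normalized to DMSO.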

The target in experiment [16] is Pyruvate kinase PKM (Homo sapiens) (UniProt P14618). Kind of experiment: qHTS Assay for Activators of Human Muscle Pyruvate Kinase (AID 954; active = well fitted curve in the direction sought with a large enough effect, not every such curve was filed as active;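 note: 0% = uninhibited enzyme and -100% = no enzyme or full thiadiazolimine inhibition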). Put shortly:
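Human PKM2 activity is measured as ATP generation, detected by luciferase-coupled luminescence. The enzyme (0.1 nM) acts on 0.5 mM PEP and 0.1 mM ADP for 1 h at ambient temperature; data are normalized to uninhibited and full-inhibition wells.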

The target of experiment [17] is Alpha-galactosidase A (Homo sapiens) (UniProt P06280). Description: Counterscreen for Glucocerebrosidase Inhibitors: qHTS Assay for Human alpha-Galactosidase at pH 4.5 (AID 992). Note: 0% is about no effect. A digest of the protocol: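 Quantitative HTS: compounds tested from 0.7 nM up to 77 uM against 2 nM enzyme with 80 uM 4-MU alpha-D-galactopyranoside. The 20 min room-temperature reaction is stopped with 1M NaOH/1M glycine, pH 10.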

For experiment [18], the target named is alpha-glucosidase (Oryza sativa, rice) (UniProt Q653V4). Kind of experiment: Counterscreen for Glucocerebrosidase Inhibitors: qHTS Assay for Rice alpha-Glucosidase at pH 5.0 (AID 997).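 Note: 0% = full activity with enzyme and -100% = basal without enzyme.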 Put shortly: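 Rice alpha-glucosidase (4 nM final) with 400 uM 4-methylumbelliferyl-alpha-D-glucopyranoside in citrate buffer pH 5.0, 20 min at room temperature, stopped at pH 10; fluorescence 365/440 nm, compounds 0.7 nM–77 uM, AC50 from Hill fits.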

Experiment [19] deals with Muscarinic acetylcholine receptor M1 (Rattus norvegicus) (UniProt P08482). Kind of experiment: qHTS Assay for Antagonists of Acetylcholine Muscarinic M1 Receptor: Measurement of IP-One Response (AID 944). Note: nearly all actives have a fitted effect of over 75% in size. A digest of the protocol: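 Steps: plate transfected CHO-M1 cells overnight; add test compound, 10 min; add carbachol (200 nM, EC80) in stimulation buffer with LiCl; incubate 30 min; add labelled IP1 tracer and anti-IP1 antibody in lysis buffer; read HTRF after 10 min.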

A short description of experiment [20]: qHTS Assay for Identification of Small Molecule Antagonists for NFkB Signaling Pathway (AID 895; active = well fitted inhibition curve with a large enough effect in the signal ratio, with a control signal flat, not every such curve was filed as active; the % refers to the signal ratio; note: % is set by controls: 0 for no effect and ±100 for the full control effect). A digest of the protocol: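 ME-180 NFkB-bla cells (beta-lactamase under NFkB response element), plated overnight, treated with compound then 10 pM TNF alpha (about EC50) for 5 hrs at 37 C. LiveBLAzer FRET read at 460/530 nm emission, 405 nm excitation.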

Unmarked numbers belong to inactive results. Inconclusive results are not listed. Active and inactive are the calls of the source. Unless noted, calls come from the whole dose curve; as a rule, active = well fitted curve in the direction sought with a large enough effect; inconclusive = small, poorly fitted or top-dose-only effect, or another doubt; inactive = no such curve, though single readings can be large; an effect the other way counts as inactive or inconclusive.

Muscarinic acetylcholine receptor M1 (Rattus norvegicus), sequence (P08482 whole entry, looked up): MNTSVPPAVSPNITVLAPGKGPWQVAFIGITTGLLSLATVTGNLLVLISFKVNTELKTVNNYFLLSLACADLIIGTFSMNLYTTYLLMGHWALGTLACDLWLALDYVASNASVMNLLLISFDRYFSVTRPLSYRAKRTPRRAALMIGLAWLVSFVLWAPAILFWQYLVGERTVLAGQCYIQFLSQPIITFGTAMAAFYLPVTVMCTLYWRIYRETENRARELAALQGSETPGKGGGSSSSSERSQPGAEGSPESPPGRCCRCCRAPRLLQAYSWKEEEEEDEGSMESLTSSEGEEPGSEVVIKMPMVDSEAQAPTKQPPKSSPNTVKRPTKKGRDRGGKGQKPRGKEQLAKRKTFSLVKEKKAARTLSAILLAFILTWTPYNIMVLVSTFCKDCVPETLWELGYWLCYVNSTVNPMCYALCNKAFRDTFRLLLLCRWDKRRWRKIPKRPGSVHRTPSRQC
Guanine nucleotide-binding protein G(i) subunit alpha-1 (Homo sapiens), sequence (P63096 whole entry, looked up): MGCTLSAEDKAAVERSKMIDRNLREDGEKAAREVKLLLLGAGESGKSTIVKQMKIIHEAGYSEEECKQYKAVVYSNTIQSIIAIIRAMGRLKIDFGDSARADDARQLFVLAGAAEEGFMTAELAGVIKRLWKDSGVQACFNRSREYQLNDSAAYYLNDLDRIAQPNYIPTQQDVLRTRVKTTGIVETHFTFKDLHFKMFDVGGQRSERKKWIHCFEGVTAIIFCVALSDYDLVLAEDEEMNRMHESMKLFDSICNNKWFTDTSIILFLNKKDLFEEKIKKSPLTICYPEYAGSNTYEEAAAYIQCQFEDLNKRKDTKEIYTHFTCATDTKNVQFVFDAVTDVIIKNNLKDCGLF
Cytochrome P450 1A2 (Homo sapiens), sequence (P05177 whole entry, looked up): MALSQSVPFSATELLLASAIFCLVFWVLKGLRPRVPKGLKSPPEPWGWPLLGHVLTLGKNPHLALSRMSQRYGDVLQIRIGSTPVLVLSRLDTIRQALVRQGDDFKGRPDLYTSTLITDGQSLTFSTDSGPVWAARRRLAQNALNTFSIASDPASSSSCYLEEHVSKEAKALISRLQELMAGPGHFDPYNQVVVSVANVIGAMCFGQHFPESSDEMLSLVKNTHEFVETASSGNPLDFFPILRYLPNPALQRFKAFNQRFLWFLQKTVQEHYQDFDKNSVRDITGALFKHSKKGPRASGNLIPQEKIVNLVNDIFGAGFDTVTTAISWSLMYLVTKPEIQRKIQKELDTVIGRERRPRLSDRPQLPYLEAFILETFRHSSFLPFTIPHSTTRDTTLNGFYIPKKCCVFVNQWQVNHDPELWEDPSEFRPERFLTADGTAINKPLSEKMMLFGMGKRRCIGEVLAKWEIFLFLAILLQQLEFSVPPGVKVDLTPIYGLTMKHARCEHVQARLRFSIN
3',5'-cyclic-AMP phosphodiesterase 4B (Homo sapiens), sequence (Q07343 whole entry, looked up): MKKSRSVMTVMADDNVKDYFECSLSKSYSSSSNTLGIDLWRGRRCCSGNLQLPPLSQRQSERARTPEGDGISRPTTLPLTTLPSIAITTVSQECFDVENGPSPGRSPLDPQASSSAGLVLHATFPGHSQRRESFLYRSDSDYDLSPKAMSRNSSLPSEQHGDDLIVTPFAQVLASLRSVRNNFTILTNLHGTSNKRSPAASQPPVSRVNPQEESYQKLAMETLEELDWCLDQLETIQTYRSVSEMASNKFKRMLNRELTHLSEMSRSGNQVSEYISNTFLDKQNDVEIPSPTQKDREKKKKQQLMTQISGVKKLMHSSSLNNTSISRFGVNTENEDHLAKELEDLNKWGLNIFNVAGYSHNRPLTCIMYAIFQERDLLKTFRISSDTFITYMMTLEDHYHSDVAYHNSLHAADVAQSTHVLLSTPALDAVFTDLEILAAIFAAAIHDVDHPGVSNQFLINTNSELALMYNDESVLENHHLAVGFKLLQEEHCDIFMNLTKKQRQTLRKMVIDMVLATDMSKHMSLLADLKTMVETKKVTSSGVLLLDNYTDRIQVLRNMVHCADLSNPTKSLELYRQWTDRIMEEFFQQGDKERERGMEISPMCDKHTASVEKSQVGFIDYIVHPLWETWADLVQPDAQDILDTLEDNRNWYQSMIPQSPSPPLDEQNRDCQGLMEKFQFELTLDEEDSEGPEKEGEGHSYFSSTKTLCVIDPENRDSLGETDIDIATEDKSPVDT
Alpha-galactosidase A (Homo sapiens), sequence (P06280 whole entry, looked up): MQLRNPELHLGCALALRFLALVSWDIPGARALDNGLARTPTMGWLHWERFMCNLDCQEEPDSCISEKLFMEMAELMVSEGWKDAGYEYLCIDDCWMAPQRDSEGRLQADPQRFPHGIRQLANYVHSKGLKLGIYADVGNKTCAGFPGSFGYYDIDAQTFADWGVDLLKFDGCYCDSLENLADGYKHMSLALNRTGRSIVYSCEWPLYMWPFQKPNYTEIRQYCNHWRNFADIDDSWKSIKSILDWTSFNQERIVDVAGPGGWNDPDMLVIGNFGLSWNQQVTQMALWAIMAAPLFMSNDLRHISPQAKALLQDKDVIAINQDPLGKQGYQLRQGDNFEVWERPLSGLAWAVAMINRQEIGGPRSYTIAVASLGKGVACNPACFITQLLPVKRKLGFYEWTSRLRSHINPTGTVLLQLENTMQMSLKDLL
Glucocorticoid receptor (Homo sapiens), sequence (P04150 whole entry, looked up, the tested form may be a part): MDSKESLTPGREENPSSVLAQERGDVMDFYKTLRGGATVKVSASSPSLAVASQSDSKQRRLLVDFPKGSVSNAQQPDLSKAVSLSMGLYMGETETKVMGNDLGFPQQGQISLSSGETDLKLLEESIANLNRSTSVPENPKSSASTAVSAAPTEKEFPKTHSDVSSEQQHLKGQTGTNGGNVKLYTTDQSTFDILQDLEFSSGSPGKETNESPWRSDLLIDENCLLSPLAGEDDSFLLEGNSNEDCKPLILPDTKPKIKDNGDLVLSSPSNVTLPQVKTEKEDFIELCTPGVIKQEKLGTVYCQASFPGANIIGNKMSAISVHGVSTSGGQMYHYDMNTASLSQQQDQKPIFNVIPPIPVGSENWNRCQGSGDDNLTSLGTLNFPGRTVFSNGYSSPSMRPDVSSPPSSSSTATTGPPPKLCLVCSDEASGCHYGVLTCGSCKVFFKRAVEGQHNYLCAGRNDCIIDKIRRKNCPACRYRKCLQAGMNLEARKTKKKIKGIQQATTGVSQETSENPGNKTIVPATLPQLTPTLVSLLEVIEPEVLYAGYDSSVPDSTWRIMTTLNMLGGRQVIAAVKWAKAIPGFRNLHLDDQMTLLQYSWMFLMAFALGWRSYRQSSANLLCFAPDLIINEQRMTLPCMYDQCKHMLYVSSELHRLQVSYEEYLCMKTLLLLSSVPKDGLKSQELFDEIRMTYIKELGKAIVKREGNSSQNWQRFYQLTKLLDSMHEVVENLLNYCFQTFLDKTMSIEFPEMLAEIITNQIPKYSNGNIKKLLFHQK
Pyruvate kinase PKM (Homo sapiens), sequence (P14618 whole entry, looked up): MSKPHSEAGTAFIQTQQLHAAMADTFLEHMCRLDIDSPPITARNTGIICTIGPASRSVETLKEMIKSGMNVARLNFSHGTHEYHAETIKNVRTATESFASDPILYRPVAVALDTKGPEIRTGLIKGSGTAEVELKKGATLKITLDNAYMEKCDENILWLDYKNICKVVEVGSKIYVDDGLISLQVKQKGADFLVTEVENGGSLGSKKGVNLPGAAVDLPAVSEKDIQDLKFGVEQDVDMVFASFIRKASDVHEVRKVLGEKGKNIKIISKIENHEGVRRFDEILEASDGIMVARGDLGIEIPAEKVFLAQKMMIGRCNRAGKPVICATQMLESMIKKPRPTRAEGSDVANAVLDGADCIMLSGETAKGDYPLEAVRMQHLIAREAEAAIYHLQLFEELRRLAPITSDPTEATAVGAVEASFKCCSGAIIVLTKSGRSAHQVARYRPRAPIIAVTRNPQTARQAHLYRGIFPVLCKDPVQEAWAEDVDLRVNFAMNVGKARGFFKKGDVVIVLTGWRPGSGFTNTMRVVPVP
Pyruvate kinase (Leishmania mexicana), sequence (Q27686 2-499 E452W): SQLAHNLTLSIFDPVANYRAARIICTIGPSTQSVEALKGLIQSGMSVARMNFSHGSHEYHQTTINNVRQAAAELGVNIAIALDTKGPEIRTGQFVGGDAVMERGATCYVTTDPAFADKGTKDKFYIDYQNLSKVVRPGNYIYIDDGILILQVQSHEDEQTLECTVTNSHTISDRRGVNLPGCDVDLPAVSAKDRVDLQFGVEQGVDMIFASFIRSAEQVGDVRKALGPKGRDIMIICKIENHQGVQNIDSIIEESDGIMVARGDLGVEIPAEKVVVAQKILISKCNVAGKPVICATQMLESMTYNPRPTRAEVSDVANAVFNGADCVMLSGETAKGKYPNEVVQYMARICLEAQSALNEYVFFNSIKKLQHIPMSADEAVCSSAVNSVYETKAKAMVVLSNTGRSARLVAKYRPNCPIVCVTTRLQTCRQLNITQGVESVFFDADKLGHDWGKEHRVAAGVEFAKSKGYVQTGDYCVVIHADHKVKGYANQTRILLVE
Cytochrome P450 2C9 (Homo sapiens), sequence (P11712 whole entry, looked up): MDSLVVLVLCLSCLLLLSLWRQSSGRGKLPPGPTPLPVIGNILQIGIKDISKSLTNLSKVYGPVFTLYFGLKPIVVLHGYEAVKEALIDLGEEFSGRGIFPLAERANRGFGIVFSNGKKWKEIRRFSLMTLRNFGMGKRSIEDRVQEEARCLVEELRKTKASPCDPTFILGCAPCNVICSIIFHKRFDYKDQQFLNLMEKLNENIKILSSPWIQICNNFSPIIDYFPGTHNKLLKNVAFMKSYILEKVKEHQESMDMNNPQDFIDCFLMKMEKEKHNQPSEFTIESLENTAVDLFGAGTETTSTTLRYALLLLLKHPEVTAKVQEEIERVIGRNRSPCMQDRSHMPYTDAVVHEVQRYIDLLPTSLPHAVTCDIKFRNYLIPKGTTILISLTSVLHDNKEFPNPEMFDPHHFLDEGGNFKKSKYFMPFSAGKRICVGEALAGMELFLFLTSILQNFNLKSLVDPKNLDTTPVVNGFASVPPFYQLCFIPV

Turning to `O=C(O)CCCCCC[C@@H]1C(=O)NC(=O)N1CC[C@@H](O)C1CCCCC1`, the activity change, negative = inhibition in [1] was -8.86% [at 38 µM]; in experiment [3], -9.7% [at 38 µM]. The Potency entry in [2], in experiment [7], in experiment [8], in [9], in experiment [10] and in [11] was “inactive” each time. In addition, the activity, negative = inhibition in [4] was 3.65% [at 38 µM]. Also, the Potency in experiment [5] and in [6] was over 46 µM throughout.

Consider `CCCCC/C=C\C[C@H](O)/C=C\c1cccc(C[C@H](O)CCCCO)n1`, for which the activity change, negative = inhibition in experiment [1] was -11.3% [at 38 µM]; in experiment [3], -9.64% [at 38 µM]. The Potency result in experiment [2], in experiment [7], in experiment [8], in [13] and in experiment [18] was “inactive” throughout. Also, the activity, negative = inhibition in experiment [4] was 54.3% [at 38 µM]. Further, the Potency in [5] and in experiment [6] was over 46 µM each time. The compound was classed as inactive in [12], in experiment [14], in [15], in experiment [16] and in experiment [17].

Turning to `N[C@H](CCCC(=O)O)C(=O)O`, the activity change, negative = inhibition in [1] was 3.41% [at 38 µM]; in experiment [3], 7.48% [at 38 µM]. Besides, the Potency entry in [2], in experiment [7], in experiment [8], in [11], in experiment [19] and in experiment [18] was “inactive” throughout. For the same compound, the activity, negative = inhibition in [4] is -3.61% [at 38 µM]. The Potency in [5] and in experiment [6] was over 46 µM each time. The compound was classed as inactive in experiment [12], in experiment [14], in experiment [15], in experiment [16] and in experiment [17].

As for `N#CCCn1c(=O)c(CCc2ccccc2)nc2cnc(Oc3ccccc3)nc21`, the activity change, negative = inhibition in experiment [1] was -21%; in [3] it was -2.26%. In addition, the Potency was 12.6 µM (active) in experiment [2], over 9.22 µM in experiment [5], over 46 µM in experiment [6] and 7.94 µM (active) in experiment [9]. In addition, the activity, negative = inhibition in [4] is -14.5%. Further, the Potency result in experiment [7] and in [8] was “inactive” each time.

As to `NCC[C@H]1CCC[C@H](CCN)N1`, the activity change, negative = inhibition in [1] is 2.44% [at 38 µM]; in experiment [3], 2.27% [at 38 µM]. Moreover, the Potency result in experiment [2], in experiment [7], in [8], in experiment [20], in [19] and in experiment [18] was “inactive” in each case. Besides, the activity, negative = inhibition in experiment [4] is -5.59% [at 38 µM]. The Potency in experiment [5] and in experiment [6] was over 46 µM in each case. Moreover, the outcome in experiment [12], in [14], in experiment [15], in experiment [16] and in experiment [17] was inactive.

As to `O=C(O)CC[C@@H](NC(=O)c1ccccc1C(=O)O)C(=O)O`, the activity change, negative = inhibition in [1] was 10.1% [at 38 µM]; in [3], 6.53% [at 38 µM]. In addition, the Potency entry in [2], in [7], in experiment [8], in [19] and in experiment [18] was “inactive” throughout. For the same compound, the activity, negative = inhibition in experiment [4] is -11.8% [at 38 µM]. In addition, the Potency in experiment [5] and in [6] was over 46 µM each time. Moreover, the compound was called inactive in [12], in experiment [14], in experiment [15], in [16] and in [17].
